FBW7 act – human FBW7 E3 ligase activation, primary screen; Q969H0; actives 0.13% (n = 650,000); AID 1259310; AlphaScreen FBW7–phospho-cyclin E peptide binding, activator screen; normalized activity (activation), % at 26.1 µM; in the data active = normalized activity above about 1.9%;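 note: purified mutant Fbw7 with reduced substrate affinity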
GPR151 activ – activators of human GPR151; actives 1% (n = 650,000); PathHunter beta-arrestin GPR151 cells, luminescence; activation, % at 11.2 µM; in the data active = activation above about 4.9%
MITF inh – blocks human microphthalmia-associated transcription factor; O75030; AlphaScreen MITF homodimerization, bead proximity signal; inhibition, % at 2.6 µM; actives 0.91% (n = 650,000); in the data active = inhibition above about 50%
TEAD-YAP inh – TEAD-YAP interaction inhibition | actives 1.4% (n = 640,000) | HEK-TIYL cells, TEAD-Gal4/YAP UAS-luciferase luminescence | inhibition, % at 9.12 µM | AID 1259422; in the data active = inhibition above about 32%
Of the large screens only hits and unclear results are named; the others gave an inactive call. Hits are enriched below; roughly 3.4% of the tested compounds scored in any of these assays.

CN(C)CCN(C)c1nc([C@H](N)Cc2cccc(F)c2)nc2ccc(-c3cn[nH]c3)cc12	FBW7 act 2.7
CCOC(=O)c1c(NC(=O)c2ccc(C)cc2)sc(C(=O)Nc2ccccc2)c1C	none
O=C1NC(=S)N(c2ccccc2)C(=O)/C1=C\c1ccoc1	MITF inh 71.3
CCC(=O)N1CCN(c2ccc(NC(=O)c3ccco3)cc2Cl)CC1	none
C=CCc1cc(C)ccc1OCCN1CCCC1	none
CN(CC1COc2ccccc2O1)c1nnnn1-c1ccccc1 (configuration not stated)	none
CN(C)CCNC(=O)c1cccn2c(=O)c3cc4ccccc4cc3nc12	TEAD-YAP inh 70.7
CCc1nnc(NC(=O)CN2CCN(c3ccc(C(C)=O)cc3)CC2)s1	TEAD-YAP inh 31.9
COc1ccccc1C1CC(c2c(-c3ccccc3)c3cc(Br)ccc3[nH]c2=O)=NN1C(=O)c1ccco1 (configuration not stated)	none
NS(=O)(=O)c1ccc2c(c1)C1C=CCC1C(C(=O)O)N2 (configuration not stated)	MITF inh 72
Clc1cnc(Nc2ccc(-n3cnc(N4CCOCC4)n3)cc2)nc1-c1ccno1	none
COc1ccc(CCNc2nc(Nc3cccnc3)nc3c2ncn3-c2ccccc2)cc1	TEAD-YAP inh 37
CCS(=O)(=O)c1ncc(Cl)c(C(=O)Nc2ccccc2F)n1	none
CCC(C(=O)O)N1C(=O)/C(=C\c2ccc(C)o2)SC1=S (configuration not stated)	MITF inh 62
O=C(CSc1nc2ccccc2[nH]1)Nc1ccc(Cl)cn1	TEAD-YAP inh 75
O=C(NC1CCCCCCC1)c1cc(F)c(F)cc1Cl	none
Cc1c(C2=N/C(=C/c3ccc(Cl)cc3)C(=O)O2)cccc1[N+](=O)[O-]	none
CCC1C(=O)NCCN1Cc1ccc2c(c1)CN(Cc1c(C)nc3sccn13)CCO2 (configuration not stated)	TEAD-YAP inh 35
COc1cc(SC)ccc1C(=O)Nc1nccs1	TEAD-YAP inh 46
CCC(C)c1ccc(NC(=O)Cn2nnc(-c3ccc(Cl)cc3-n3cnnn3)n2)cc1 (configuration not stated)	none
CCCCN1C(C)=CC(=C2C(=O)c3ccccc3C2=O)C=C1C	TEAD-YAP inh 56
O=C(COc1ccc(F)cc1)Nc1ccc2c(c1)C(=O)NCCO2	TEAD-YAP inh 41.5
N#CC1=C(SCC(=O)Nc2cc(Cl)cc(Cl)c2)NC(=O)CC1c1cccs1 (configuration not stated)	TEAD-YAP inh 43.1
CCN(c1ncnc(N)c1[N+](=O)[O-])C1CCCCC1	TEAD-YAP inh 51
Cc1ccccc1-n1nc2c(c1NC(=O)c1cccc(C(F)(F)F)c1)CS(=O)C2 (configuration not stated)	none
c1cc2cc(Cc3ccc4[nH]ccc4c3)ccc2[nH]1	none
CCOc1cc(C(=O)Nc2nccs2)cc(OCC)c1OCC	none
Cc1noc(/C=C/N2CCOCC2)c1S(=O)(=O)N(C)CC(=O)NC1CCCCC1	none
COc1ccccc1N1CCN(c2nnnn2-c2ccccc2)CC1	TEAD-YAP inh 37
COc1ccc(/C=C2/c3ccccc3-c3nc4ccccc4cc32)cc1OC	none
CCC(=O)Nc1cccc(NC(=O)COc2ccc3ccccc3c2)c1	none
COc1ccc(CCN2C(=O)CC(C(=O)Nc3ccc(C(=O)O)cc3)SC2=Nc2cccc(Cl)c2)cc1OC (configuration not stated)	none
COc1ccc(-c2cc(C(=O)N3CCN(c4ccccc4OC)CC3)c3ccccc3n2)cc1	TEAD-YAP inh 41
c1ccc(COc2ccc(OCCCCN3CCNCC3)cc2)cc1	MITF inh 56
O=c1c2cn[nH]c2nc(SCc2ccccn2)n1-c1cccc(C(F)(F)F)c1	none
COC(=O)c1ccc(NC(=O)CN(C(=O)N2CCN(C)CC2)S(=O)(=O)c2ccc(C)cc2)cc1	none
CCOC(=O)/C=C/C(=O)Nc1cc(Cl)c(Cl)cc1Cl	TEAD-YAP inh 58
Cc1ccsc1C(=O)NNC(=O)c1cc(C)n(-c2ccc(F)cc2)c1C	TEAD-YAP inh 65
CC1(C)O[C@H]2OC(C(=O)NCC(=O)Nc3ccccc3)[C@@H]3OC(C)(C)O[C@@H]3[C@H]2O1 (some centres not stated)	none
CCC[N+]1(CCC)Cc2cc3ccccc3c(-c3ccccc3)c2C1	none
CCCNc1ccnc2c(-c3cccc(CO)c3)cnn12	TEAD-YAP inh 102
CN1CCN(c2ncn(-c3ccc(Nc4nccc(-c5cc(F)cc(N(C)C)c5)n4)cc3)n2)CC1	TEAD-YAP inh 35
CCn1c(C)cc2c(c1=O)C(c1cccc(OC)c1)C(C(=O)OC)=C(N)O2 (configuration not stated)	none
